Data from PubChem BioAssay (NCATS).
Where “and” joins values, the source holds several entries; their conditions need not be identical. Equal values may be shown once. Results filed as inconclusive are left out. Calls of active or inactive are those of the source. Unless noted, calls follow the shape of the dose curve; as a rule, active = well fitted curve in either direction with a large enough effect (not every such curve was filed as active); inconclusive = small, poorly fitted or top-dose-only effect, or another doubt; inactive = flat fitted curve, though single readings scatter.

Experiments:
[1] = AP1 Signaling Pathway (AID 357);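 also: ME-180 reporter cells stimulated with EGF at its EC50 level; % is scaled to controls: 0 for no effect and ±100 for the full control effect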
Outline: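 First, ME-180 AP-1-bla cells were cultured overnight at 37 °C in low-serum Opti-MEM. Next, titrated compounds with EC50 EGF were incubated 5 hours. Finally, CCF4 was added for 2.5 hours and the 460/530 nm ratio recorded.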

[2] = target: Cytochrome P450 1A2 (Homo sapiens) (UniProt P05177); experiment: p450-cyp1a2 (AID 410; calls by dose curve; also: potency is read from the fitted curve at half-maximal effect;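 as to activity change, negative = inhibition: -100% = full effect of reference inhibitor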)
Outline: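 Luminescent demethylation readout: Luciferin-ME (100uM, equal to Km) turned over by 20nM CYP1A2 for 60 min at room temperature after NADPH regeneration addition, following 10 min compound preincubation. Normalization used 57 uM furafylline as full inhibition.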

[3] = NFAT Signaling Pathway (AID 444); settings: Jurkat NFAT-bla M1, carbachol, beta-lactamase ratio, 5 h;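 also: carbachol stimulus at about its EC50 of 1 µM final; % is scaled to controls: 0 for no effect and ±100 for the full control effect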
Outline: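 Jurkat cells with NFAT-driven β-lactamase reporter and co-expressed M1 receptor, stimulated with carbachol (final 1 uM, ~EC50), compound titration, 5 h at 37 °C. CCF4 loaded 1 h at RT; 460/530 nm ratio gave %activity and AC50.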

[4] = Stat Signaling Pathway (AID 446);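 also: ME-180 cervical cancer cells given 40 pM IL-6 alongside compound; SIE-controlled beta-lactamase reporter measured as 460/530 nm FRET emission ratio; % is scaled to controls: 0 for no effect and ±100 for the full control effect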
Outline: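 FRET read-out (405 nm excitation, 460/530 nm emission) of a beta-lactamase reporter under a STAT-inducible element in ME-180 cervical carcinoma cells. Cells with compound receive 40 pM IL-6 for 5 h. Values are normalised to AC90 stimulation and AC90 JAK-inhibitor controls.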

[5] = target: Glucocorticoid receptor (Homo sapiens) (UniProt P04150); experiment: GR-GFP Redistribution (AID 450;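 active = compounds whose dose series gives a full or clear partial fitted curve of increased nuclear translocation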; also: potency is read from the fitted curve at half-maximal effect); settings: U2OS GR-GFP nuclear translocation, laser cytometry, 2 h
[6] = target: Glucocorticoid receptor (Homo sapiens) (UniProt P04150); experiment: GR-EFC Redistribution (AID 451; calls by dose curve; also: potency is read from the fitted curve at half-maximal effect); settings: CHO-K1 GR-EFC translocation, beta-gal luminescence, 2 h
Outline: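 CHO-K1 cells expressing nuclear EA and GR-ED fragments of b-gal; compounds titrated up to 46 uM final, 2 h at 37 C. GR nuclear translocation read as complemented b-gal luminescence after 1 h RT detection.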

[7] = target: Mitogen-activated protein kinase 10 (Mus musculus) (UniProt Q61831); experiment: JNK3 AlphaScreen Assay (AID 530);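 also: kinase came from lysate of stimulated human HepG2 cells; signal reports phosphorylation of biotinylated GST-cJun 1-79 at Ser73 with 10 µM ATP; % is scaled to controls: 0 for no effect and ±100 for the full control effect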
Outline: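 Activity was read by AlphaScreen after JNK3-containing HepG2 lysate (cytokine pre-activated) phosphorylated biotinylated GST-cJun with 10 uM ATP at room temperature. Phospho-Ser73 cJun antibody with Protein-A acceptor beads provided detection.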

[8] = Cell Viability - BJ (AID 421; calls by dose curve;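 also: potency is read from the fitted curve at half-maximal effect; cells exposed to compound for 40 hours at 37 °C before readout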); settings: BJ fibroblast viability, qHTS
Outline: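 Cytotoxicity as drop in intracellular ATP (CellTiter-Glo, 20 min RT) after 40 hr compound exposure of BJ fibroblasts at 37 °C. Titrations scaled between DMSO and 100 uM tamoxifen, Hill-fitted for AC50.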

[9] = Cell Viability - Jurkat (AID 426;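 active = dose-dependent loss of cell ATP signal giving a full or clear fitted curve, ranked by lower potency value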; also: potency is read from the fitted curve at half-maximal effect); settings: qHTS
Outline: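 Cytotoxicity taken as drop in cellular ATP (CellTiter-Glo luminescence, 20 min room temperature) after 40 hr, 37C treatment of 5000 Jurkat Clone E6-1 cells per well; concentration-response fitted with Hill equation for AC50.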

[10] = Cell Viability - Hek293 (AID 427;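 active = compounds whose dose-response curve shows a full or clear partial loss of cell viability, called from curve shape rather than a numeric limit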;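 also: potency is read from the fitted curve at half-maximal effect; cells exposed to compound for 40 hours at 37 °C before reading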); settings: qHTS
Outline: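 Luminescent ATP content (CellTiter-Glo, 20 min at room temperature) was measured after a 40 hr, 37 °C compound exposure of HEK293 cells. AC50 values came from Hill-equation fits of qHTS concentration-response data normalized to DMSO and 100 uM tamoxifen.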

[11] = Cell Viability - HepG2 (AID 433; calls by dose curve;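 also: potency is read from the fitted curve at half-maximal effect; potency for ATP loss meaning cytotoxicity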); settings: qHTS
Outline: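 In this qHTS format, a 40 h, 37 °C compound incubation of HepG2 cells in complete medium precedes a 20 min CellTiter-Glo step at room temperature. Tamoxifen and doxorubicin serve as positive controls; Hill-equation fits yield AC50.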

[12] = Cell Viability - MRC5 (AID 434; calls by dose curve;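 also: potency is read from the fitted curve at half-maximal effect; potency reflects cytotoxicity seen as loss of intracellular ATP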); settings: MRC5 lung fibroblast viability, qHTS
Outline: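 ATP luminescence read-out (CellTiter-Glo, 20 min RT) after 40 hr, 37 °C compound exposure of 1500 MRC5 cells/well. Data normalized to DMSO (basal) and 100 uM tamoxifen (100% inhibition); AC50 from standard Hill equation.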

[13] = Cell Viability - SK-N-SH (AID 435; calls by dose curve; also: potency is read from the fitted curve at half-maximal effect); settings: SK-N-SH neuroblastoma cell viability qHTS
Outline: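 Human neuroblastoma line, 40 h exposure at 37 °C, ATP quantified via luciferase luminescence; DMSO and 100 uM tamoxifen define 0 and 100% inhibition for AC50 fitting.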

[14] = Cell Viability - N2a (AID 540; active = well fitted curve in the direction sought with a large enough effect; an effect the other way counts as inactive or inconclusive;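 also: plate controls were DMSO alone for no effect and tamoxifen control for full effect; nearly all actives have a fitted effect of over 45% in size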); settings: N2a mouse neuroblastoma cell viability; activity change, negative = cytotoxicity: at 92.2 µM (top of the series)
Outline: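 CellTiter-Glo ATP luminescence, read 20 min after reagent at room temperature, reported viability following 40 h compound treatment at 37 °C. N2a mouse neuroblastoma cells seeded 1500/well; Hill equation gave AC50.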

[15] = Cell Viability - NIH 3T3 (AID 541; active = well fitted curve in the direction sought with a large enough effect; an effect the other way counts as inactive or inconclusive;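 also: plate controls were DMSO alone for no effect and tamoxifen positive control for full effect; nearly all actives have a fitted effect of over 25% in size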); settings: NIH 3T3 cell viability, qHTS; activity change, negative = cytotoxicity: at 92.2 µM (top of the series)
Outline: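 Intracellular ATP (CellTiter-Glo luminescence, 20 min at room temperature) measured after 40 hr compound exposure at 37 °C of 1000 NIH 3T3 mouse fibroblasts/well in complete medium; AC50 derived by Hill-equation modelling of qHTS concentration-response curves.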

[16] = Cell Viability - HUV-EC-C (AID 542; active = well fitted curve in the direction sought with a large enough effect; an effect the other way counts as inactive or inconclusive; also: % is scaled to controls: 0 for no effect and ±100 for the full control effect; nearly all actives have a fitted effect of over 35% in size)
Outline: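 CellTiter-Glo luminescence measured ATP loss in HUV-EC-C cells (1000/well) after 40 hr compound exposure at 37 °C, in complete culture medium. Concentration-response data were Hill-fitted to give AC50.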

[17] = Cell Viability - H-4-II-E (AID 543; active = well fitted curve in the direction sought with a large enough effect; an effect the other way counts as inactive or inconclusive; also: % is scaled to controls: 0 for no effect and ±100 for the full control effect; nearly all actives have a fitted effect of over 35% in size)
Outline: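 CellTiter-Glo luminescence (intracellular ATP) measured after 40 h compound exposure at 37 °C in H-4-II-E rat hepatoma cells seeded at 1500/well. Values are AC50s fitted with the standard Hill equation.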

[18] = Cell Viability - SH-SY5Y (AID 544; active = well fitted curve in the direction sought with a large enough effect; an effect the other way counts as inactive or inconclusive;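 also: 0% = DMSO alone and -100% = 100 µM tamoxifen; nearly all actives have a fitted effect of over 55% in size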); settings: SH-SY5Y neuroblastoma cell viability; viability change, negative = cytotoxic: at 92.2 µM (top of the series)
Outline: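 Cytotoxicity measured via ATP-dependent luciferase luminescence (CellTiter-Glo) following 40 h, 37 °C exposure of 1500 SH-SY5Y cells per well. Concentration-response data were fitted with the standard Hill equation to give AC50.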

[19] = Cell Viability - Renal Proximal Tubule (AID 545; active = well fitted curve in the direction sought with a large enough effect; an effect the other way counts as inactive or inconclusive;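 also: 0% = DMSO only and -100% = 100 µM tamoxifen; nearly all actives have a fitted effect of over 40% in size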)
Outline: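 In this qHTS format, normal rat kidney-derived proximal tubule cells in complete culture medium receive compound titrations, then sit 40 hours at 37 °C before luciferase-based ATP quantitation; potency is reported as AC50 from concentration-response curves.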

[20] = target: Lysosomal acid glucosylceramidase (Homo sapiens) (UniProt P04062); experiment: Glucocerebrosidase-p2 (AID 348; in the data active = potency below about 10 µM; also: potency is read from the fitted curve at half-maximal effect); settings: purified GBA, blue fluorogenic substrate, 40 min
Outline: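 Normal human glucocerebrosidase (0.2 nM) with blue fluorogenic substrate (80 uM final) in citrate/phosphate pH 5.9 with 10mM sodium taurocholate, 0.01% tween-20; 40 min RT, NaOH/glycine stop; fluorescence Ex 365/Em 440; AC50 from a titration from 0.6 nM upwards.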

Sequence of Glucocorticoid receptor (Homo sapiens) (P04150 whole entry, looked up, the tested form may be a part): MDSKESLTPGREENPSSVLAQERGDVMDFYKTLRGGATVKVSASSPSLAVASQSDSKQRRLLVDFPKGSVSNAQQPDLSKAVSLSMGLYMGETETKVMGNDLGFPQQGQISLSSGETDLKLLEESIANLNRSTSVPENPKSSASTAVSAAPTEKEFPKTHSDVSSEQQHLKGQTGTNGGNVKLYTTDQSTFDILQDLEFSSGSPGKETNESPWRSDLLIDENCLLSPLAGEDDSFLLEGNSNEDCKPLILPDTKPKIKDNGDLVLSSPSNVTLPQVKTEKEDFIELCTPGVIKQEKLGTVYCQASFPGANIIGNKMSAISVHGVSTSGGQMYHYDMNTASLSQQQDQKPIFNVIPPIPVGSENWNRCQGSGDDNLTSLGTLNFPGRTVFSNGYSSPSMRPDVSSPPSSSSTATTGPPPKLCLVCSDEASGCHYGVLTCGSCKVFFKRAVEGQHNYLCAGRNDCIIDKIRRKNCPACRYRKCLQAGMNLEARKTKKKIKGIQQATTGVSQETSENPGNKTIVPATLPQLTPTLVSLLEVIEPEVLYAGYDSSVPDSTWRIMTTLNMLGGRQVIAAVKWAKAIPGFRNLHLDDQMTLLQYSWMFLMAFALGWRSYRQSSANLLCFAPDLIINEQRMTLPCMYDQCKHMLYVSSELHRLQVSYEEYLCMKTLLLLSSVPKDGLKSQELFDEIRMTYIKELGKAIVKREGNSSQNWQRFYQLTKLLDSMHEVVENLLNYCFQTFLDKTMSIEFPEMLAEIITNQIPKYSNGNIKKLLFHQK
Sequence of Cytochrome P450 1A2 (Homo sapiens) (P05177 whole entry, looked up): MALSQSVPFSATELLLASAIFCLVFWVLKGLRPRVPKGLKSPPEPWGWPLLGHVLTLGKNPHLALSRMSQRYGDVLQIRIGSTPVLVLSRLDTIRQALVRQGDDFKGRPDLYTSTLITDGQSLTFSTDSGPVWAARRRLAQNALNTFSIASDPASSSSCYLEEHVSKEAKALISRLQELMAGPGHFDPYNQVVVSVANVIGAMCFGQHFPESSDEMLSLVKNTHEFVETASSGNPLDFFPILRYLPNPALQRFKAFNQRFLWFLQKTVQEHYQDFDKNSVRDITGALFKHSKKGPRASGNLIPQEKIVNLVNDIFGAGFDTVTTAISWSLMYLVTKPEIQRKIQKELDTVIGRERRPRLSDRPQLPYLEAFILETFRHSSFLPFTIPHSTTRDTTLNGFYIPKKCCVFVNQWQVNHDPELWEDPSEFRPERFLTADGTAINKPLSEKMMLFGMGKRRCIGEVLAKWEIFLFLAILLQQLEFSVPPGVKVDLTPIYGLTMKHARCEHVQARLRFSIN
Sequence of Lysosomal acid glucosylceramidase (Homo sapiens) (P04062 whole entry, looked up): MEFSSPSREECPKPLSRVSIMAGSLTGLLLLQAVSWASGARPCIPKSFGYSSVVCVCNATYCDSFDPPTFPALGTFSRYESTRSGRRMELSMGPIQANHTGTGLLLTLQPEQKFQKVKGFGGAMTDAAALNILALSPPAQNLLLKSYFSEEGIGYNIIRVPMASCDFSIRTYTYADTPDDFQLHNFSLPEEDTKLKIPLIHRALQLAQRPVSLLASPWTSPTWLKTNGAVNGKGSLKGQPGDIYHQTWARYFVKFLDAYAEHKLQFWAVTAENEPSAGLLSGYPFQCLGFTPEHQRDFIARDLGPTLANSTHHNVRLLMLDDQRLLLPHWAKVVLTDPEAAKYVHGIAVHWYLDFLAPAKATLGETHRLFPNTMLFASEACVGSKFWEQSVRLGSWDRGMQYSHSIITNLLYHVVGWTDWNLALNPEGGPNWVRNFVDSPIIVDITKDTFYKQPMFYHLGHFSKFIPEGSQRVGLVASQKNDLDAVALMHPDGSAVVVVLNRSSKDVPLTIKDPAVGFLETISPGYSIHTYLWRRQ

Nc1nc2c(ncn2COC(CO)CO)c(=O)[nH]1
inactive: outcome [1] | Potency [2] | activity change, negative = inhibition ([3]; at 17.2 µM (top of the series)) 3.07% | activity change, negative = inhibition ([3]; at 38 µM (top of the series)) -0.352% | outcome [4] | Potency [5] > 46 µM and > 20.6 µM | Potency [6] > 46 µM and > 20.6 µM | outcome [7]

O=C(Nc1ccc([N+](=O)[O-])cc1Cl)c1cc(Cl)ccc1O
inactive: outcome [1] | Potency [5] > 46 µM and > 20.6 µM | Potency [6] > 46 µM and > 20.6 µM | outcome [7]
active: Potency [2] 3.98 µM and 1.26 µM | activity change, negative = inhibition ([3]; at 17.2 µM (top of the series)) -101% | activity change, negative = inhibition ([3]; at 38 µM (top of the series)) -89.8%

NCCS(=O)(=O)O
inactive: outcome [1] | Potency [8] > 92 µM | Potency [9] > 92 µM | Potency [10] > 92 µM | Potency [11] > 92 µM | Potency [12] > 92 µM | Potency [13] > 92 µM | activity change, negative = inhibition ([3]; at 38 µM (top of the series)) 3.83% | outcome [4] | Potency [5] > 46 µM | Potency [6] > 46 µM | outcome [7] | activity change, negative = cytotoxicity [14] -1.66% | Potency [15] | outcome [16] | Potency [17] | Potency [18] | Potency [19]

CCOC(=O)c1ncn2c1CN(C)C(=O)c1cc(F)ccc1-2
inactive: outcome [1] | activity change, negative = inhibition ([3]; at 38 µM (top of the series)) -1.55%
active: Potency [2] 1.58 µM

CC[C@@]1(O)C(=O)OCc2c1cc1n(c2=O)Cc2cc3c(CN(C)C)c(O)ccc3nc2-1
inactive: Potency [20] > 11.4 µM | activity change, negative = inhibition [2] -17.9% [at 2.29 µM] | Potency [5] > 46 µM | Potency [6] > 9.22 µM | activity change, negative = inhibition [7] 4.05% [at 11.4 µM]

CS(=O)(=O)Nc1ccc([N+](=O)[O-])cc1Oc1ccccc1
inactive: outcome [1] | activity change, negative = inhibition ([3]; at 17.2 µM (top of the series)) -5.4% and -1.94% | outcome [4] | outcome [7]
active: Potency [2] 15.8 µM and 12.6 µM

Cc1cn([C@H]2C=C[C@@H](CO)O2)c(=O)[nH]c1=O
inactive: outcome [1] | Potency [8] > 92 µM | Potency [9] > 92 µM | Potency [10] > 92 µM | Potency [11] > 92 µM | Potency [12] > 92 µM | Potency [13] > 92 µM | activity change, negative = inhibition ([3]; at 17.2 µM (top of the series)) 6.73% | outcome [4] | outcome [7] | activity change, negative = cytotoxicity [14] 11.8% and 9.96% | Potency [15] | outcome [16] | Potency [17] | Potency [18] | Potency [19]

Cc1cc(C(C)(C)C)cc(C)c1CC1=NCCN1
inactive: outcome [1] | Potency [2] | outcome [4] | Potency [5] > 46 µM and > 20.6 µM | Potency [6] > 46 µM and > 20.6 µM | outcome [7]

CN1CCN(CCCN2c3ccccc3Sc3ccc(Cl)cc32)CC1
active: Potency [2] 1 µM and 2.51 µM
inactive: outcome [1] | activity change, negative = inhibition ([3]; at 17.2 µM (top of the series)) -28.9% | outcome [4] | outcome [7]

COc1ccc2c(c1)c(CC(=O)O)c(C)n2C(=O)c1ccc(Cl)cc1
active: Potency [2] 10 µM
inactive: outcome [1] | Potency [8] > 92 µM | Potency [9] > 92 µM | Potency [10] > 92 µM | Potency [11] > 92 µM | Potency [12] > 92 µM | Potency [13] > 92 µM | activity change, negative = inhibition ([3]; at 17.2 µM (top of the series)) -5.62% and 13.9% | activity change, negative = inhibition ([3]; at 38 µM (top of the series)) 8.92% | outcome [4] | Potency [5] > 46 µM and > 20.6 µM | Potency [6] > 46 µM and > 20.6 µM | outcome [7] | activity change, negative = cytotoxicity [14] 0.758% | Potency [15] | outcome [16] | Potency [17] | Potency [18] | Potency [19]

Cn1ccc2cc3c(cc21)CCN3C(=O)Nc1cccnc1
active: Potency [2] 25.1 nM and 3.98 nM
inactive: outcome [1] | activity change, negative = inhibition ([3]; at 38 µM (top of the series)) -1.4% | outcome [4] | Potency [5] > 46 µM | Potency [6] > 46 µM | outcome [7]

N[C@@H](Cc1c[nH]c2ccc(O)cc12)C(=O)O
inactive: outcome [1] | Potency [2] | Potency [8] > 92 µM | Potency [10] > 92 µM | Potency [11] > 92 µM | Potency [12] > 92 µM | activity change, negative = inhibition ([3]; at 38 µM (top of the series)) -5.52% | outcome [4] | Potency [5] > 46 µM | Potency [6] > 46 µM | outcome [7] | activity change, negative = cytotoxicity [14] -0.161% | Potency [15] | outcome [16] | Potency [17] | Potency [19]

Nc1c2c(nc3ccccc13)CCCC2
active: Potency [2] 3.16 µM and 794 nM and 501 nM
inactive: outcome [1] | Potency [8] > 92 µM | Potency [10] > 92 µM | Potency [11] > 92 µM | Potency [12] > 92 µM | Potency [13] > 92 µM | outcome [4] | outcome [7] | activity change, negative = cytotoxicity [14] -21.2% | Potency [15] | outcome [16] | Potency [18] | Potency [19]
